A short description of assay [1]: small molecules captured by biotinylated probe aFSTL3 – biochemical, small-molecule microarray, fluorescence 635/667, stem cell growth factor project, primary screen (AID 1064).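 Also: measures binding of the biotinylated anti-FSTL3 antibody to printed compounds.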 The note with it: higher = more signal.
Assay [2] is described as follows: binders from COS7 lysate, DM2A8 probe, primary screen, torsin A project, cell lysate, small-molecule microarray, fluorescence 635/667 (AID 1065). The note with it: higher = more signal, COS7 lysate expressing mutant human TOR1A.
Assay [3] can be described thus: small molecules captured by biotinylated probe aFGF2 – biochemical, small-molecule microarray, fluorescence 635/667, stem cell growth factor project, primary screen (AID 1067).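 Also: measures binding of biotinylated aFGF2 protein to printed compounds on slides; z-score merges feature fluorescence and signal-to-noise across triplicate slides.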 The note with it: higher = more signal.
A short description of assay [4]: small molecules captured by biotinylated probe aFGF10 – biochemical, small-molecule microarray, fluorescence 635/667, stem cell growth factor project, primary screen (AID 1071).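 Also: score merges 667 nm spot intensity and signal to noise from triplicate slides.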 The note with it: higher = more signal.
The target in assay [5] is Neurogenic locus notch homolog protein 2 (Homo sapiens) (UniProt Q04721). Kind of assay: small molecules binding Notch2 protein – biochemical, small-molecule microarray, 635 nm fluorescence, stem cell growth factors, primary screen (AID 1073). The note with it: higher = more signal.
Sequence of Neurogenic locus notch homolog protein 2 (Homo sapiens) (Q04721 whole entry, looked up, canonical isoform): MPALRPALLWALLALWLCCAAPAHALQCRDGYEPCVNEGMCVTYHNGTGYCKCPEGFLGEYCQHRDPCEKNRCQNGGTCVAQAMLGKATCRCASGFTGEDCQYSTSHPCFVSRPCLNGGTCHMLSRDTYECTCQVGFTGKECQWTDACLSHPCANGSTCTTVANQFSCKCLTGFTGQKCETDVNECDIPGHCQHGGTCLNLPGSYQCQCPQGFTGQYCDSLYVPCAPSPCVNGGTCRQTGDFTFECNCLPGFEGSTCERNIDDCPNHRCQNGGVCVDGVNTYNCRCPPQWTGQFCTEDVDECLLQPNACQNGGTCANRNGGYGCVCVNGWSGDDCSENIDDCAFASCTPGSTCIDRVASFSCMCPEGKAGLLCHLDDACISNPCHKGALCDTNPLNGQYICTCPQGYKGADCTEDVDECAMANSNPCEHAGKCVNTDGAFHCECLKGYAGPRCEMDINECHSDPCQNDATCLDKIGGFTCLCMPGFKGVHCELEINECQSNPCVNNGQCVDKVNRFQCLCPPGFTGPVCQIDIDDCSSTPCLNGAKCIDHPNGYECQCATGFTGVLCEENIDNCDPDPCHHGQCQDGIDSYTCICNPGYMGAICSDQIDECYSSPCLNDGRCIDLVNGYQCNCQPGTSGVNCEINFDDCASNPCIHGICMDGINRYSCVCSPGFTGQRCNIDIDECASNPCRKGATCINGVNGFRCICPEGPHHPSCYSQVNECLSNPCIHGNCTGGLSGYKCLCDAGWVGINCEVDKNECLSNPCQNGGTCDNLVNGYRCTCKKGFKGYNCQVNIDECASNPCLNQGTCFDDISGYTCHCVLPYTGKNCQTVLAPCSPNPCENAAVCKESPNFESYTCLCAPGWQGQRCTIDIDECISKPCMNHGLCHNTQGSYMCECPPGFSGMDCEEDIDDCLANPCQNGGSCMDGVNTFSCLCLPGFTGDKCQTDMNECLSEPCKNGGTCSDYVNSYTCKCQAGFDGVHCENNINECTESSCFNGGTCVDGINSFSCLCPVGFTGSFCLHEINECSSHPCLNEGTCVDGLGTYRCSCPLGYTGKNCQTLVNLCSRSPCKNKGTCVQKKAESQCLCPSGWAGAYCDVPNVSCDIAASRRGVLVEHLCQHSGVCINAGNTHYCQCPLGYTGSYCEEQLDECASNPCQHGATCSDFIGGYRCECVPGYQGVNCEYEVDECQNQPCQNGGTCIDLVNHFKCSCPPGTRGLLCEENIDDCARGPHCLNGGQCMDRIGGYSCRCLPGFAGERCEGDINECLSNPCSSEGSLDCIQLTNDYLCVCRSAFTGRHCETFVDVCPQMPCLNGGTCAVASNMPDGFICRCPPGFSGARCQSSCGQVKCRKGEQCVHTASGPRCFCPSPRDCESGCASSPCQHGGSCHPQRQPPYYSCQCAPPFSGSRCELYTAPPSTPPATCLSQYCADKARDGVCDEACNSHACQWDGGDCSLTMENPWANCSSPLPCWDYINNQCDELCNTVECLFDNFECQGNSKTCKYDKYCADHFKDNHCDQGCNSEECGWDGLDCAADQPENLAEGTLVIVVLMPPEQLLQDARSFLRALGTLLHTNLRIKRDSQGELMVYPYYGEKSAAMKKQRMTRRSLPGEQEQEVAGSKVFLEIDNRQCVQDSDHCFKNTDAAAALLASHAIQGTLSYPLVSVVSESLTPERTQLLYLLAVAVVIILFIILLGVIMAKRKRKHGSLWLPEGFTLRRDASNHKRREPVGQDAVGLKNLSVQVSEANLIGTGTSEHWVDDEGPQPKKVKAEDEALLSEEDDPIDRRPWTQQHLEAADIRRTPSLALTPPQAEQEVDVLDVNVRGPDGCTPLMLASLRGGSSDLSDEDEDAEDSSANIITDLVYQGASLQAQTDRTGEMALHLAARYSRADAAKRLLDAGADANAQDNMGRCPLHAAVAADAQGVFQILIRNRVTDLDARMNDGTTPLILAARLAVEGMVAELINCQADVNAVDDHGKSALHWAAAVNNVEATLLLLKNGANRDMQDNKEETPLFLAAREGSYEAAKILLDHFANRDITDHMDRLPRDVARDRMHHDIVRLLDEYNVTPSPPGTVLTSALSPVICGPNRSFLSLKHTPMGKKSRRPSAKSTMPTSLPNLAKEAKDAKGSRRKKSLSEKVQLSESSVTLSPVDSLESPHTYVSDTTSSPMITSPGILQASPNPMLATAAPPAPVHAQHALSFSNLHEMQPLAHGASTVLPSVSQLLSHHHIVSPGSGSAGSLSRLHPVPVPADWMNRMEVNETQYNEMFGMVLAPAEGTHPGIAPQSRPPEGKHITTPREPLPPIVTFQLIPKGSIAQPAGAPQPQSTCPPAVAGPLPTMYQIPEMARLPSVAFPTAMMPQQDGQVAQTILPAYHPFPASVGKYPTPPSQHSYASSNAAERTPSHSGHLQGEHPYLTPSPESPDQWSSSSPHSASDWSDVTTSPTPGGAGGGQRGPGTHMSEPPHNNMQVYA
Assay [6] addresses Pro-neuregulin-1, membrane-bound isoform (Homo sapiens) (UniProt Q02297). The assay can be described thus: small molecules binding neuregulin-1 protein – biochemical, small-molecule microarray, fluorescence 635/667, psychiatric disease protein project, primary screen (AID 1075).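 Also: score combines 667 nm spot fluorescence with signal to noise.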 The note with it: NRG1 binding, 635 nm fluorescence, higher = more signal.
For assay [7], the system named is Neuregulin-1 EGF-like domain. The assay can be described thus: small molecules binding NRG1 EGF domain – biochemical, small-molecule microarray, 635 nm fluorescence, primary screen (AID 1081).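 Also: binding of the protein to compounds printed on small-molecule microarray slides.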 The note with it: higher = more signal.
Assay [8] can be described thus: FRG1 expression reporter modulators in myotubes – cell-based, C2C12 myotubes, firefly/Renilla luciferase, luminescence, FRG1 inhibition for FSHD, primary screen (AID 1084). The note with it: FRG1 promoter luciferase, higher = more signal, called active from +8 up or from −8 down.
Assay [9] in a line: small molecules captured by biotinylated probe aFST – biochemical, small-molecule microarray, fluorescence 635/667, stem cell growth factor project, primary screen (AID 1086).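 Also: score merges 667 nm fluorescence with signal-to-noise of each printed compound spot.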 The note with it: higher = more signal.
Assay [10] can be described thus: binders of probe aHhip on microarray, primary screen, stem cell growth factor project, biochemical, small-molecule microarray, fluorescence 635/667 (AID 1087).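 Also: score merges spot fluorescence at 667nm with spot signal to noise ratio.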 The note with it: higher = more signal.
For assay [11], the system named is PRMT1 (protein arginine N-methyltransferase 1). The assay can be described thus: small molecules binding arginine methyltransferase PRMT1 – biochemical, small-molecule microarray, 635 nm fluorescence, primary screen (AID 1088).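 Also: binding of Prmt1 protein to compounds spotted on small-molecule microarray slides.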 The note with it: higher = more signal.
Assay [12] in a line: growth effects on S. cerevisiae YJM789 – YJM789 clinical isolate, OD600, 24 h, basal, primary screen (AID 1089).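 Also: growth of clinical yeast isolate S. cerevisiae YJM 789 seeded 1000 cells per well; test concentration not given here.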 The note with it: higher = more signal, called active from +8 up or from −8 down.
Assay [13] in a line: S. pombe growth modifiers, basal conditions – strain 972, OD600, 24 h, no modulator, primary screen (AID 1090).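 Also: basal condition with compound alone and no growth modifier present; test concentration not given here.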 The note with it: S. pombe 972 growth, higher = more signal, called active from +8 up or from −8 down.
The nature of assay [14]: budding yeast growth modifiers under rapamycin – strain BY4716, OD600, 96 h, primary screen (AID 1091). Also: test concentration not given here. The note with it: S. cerevisiae BY4716 + rapamycin, higher = more signal, called active from +8 up or from −8 down.
Assay [15] deals with Torsin-1A-interacting protein 2 (Homo sapiens) (UniProt Q8NFQ8). The assay can be described thus: small molecules binding lysate-expressed LULL1 – cell lysate, human LULL1 lysate, 635/667 nm fluorescence, primary screen (AID 1092).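 Also: score merges per-feature 667 nm fluorescence with signal-to-noise.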 The note with it: small-molecule microarray, hLULL1 lysate binding, 635 nm fluorescence; higher = more signal.
A short description of assay [16]: optical density change of DRC41 E. coli – strain DRC41, OD650, 24 h, E. coli filamentation project, primary screen (AID 1093).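 Also: MC1000 strain lacking acrAB efflux and sulA so SOS filamentation is blocked; test concentration not given here.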 The note with it: E. coli DRC41 growth, higher = more signal, called active from +8 up or from −8 down.
Assay [17] is described as follows: probe aLefty2 binding to arrayed compounds – biochemical, biotinylated probe, 635/667 nm fluorescence, primary screen (AID 1094).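 Also: score merges spot fluorescence near 667 nm with spot signal-to-noise ratio.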 The note with it: small-molecule microarray, higher = more signal.
Assay [18] concerns Noggin (protein binding on small-molecule microarray). The assay can be described thus: small molecules binding Noggin protein – biochemical, 635/667 nm fluorescence, primary screen (AID 1095).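 Also: score merges 667 nm feature fluorescence with signal to noise over triplicate slides.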 The note with it: 635 nm fluorescence, higher = more signal.
The target in assay [19] is Neurogenic locus notch homolog protein 3 (Homo sapiens) (UniProt Q9UM47). Kind of assay: small molecules binding NOTCH3 protein – biochemical, 635/667 nm fluorescence, primary screen (AID 1096). The note with it: small-molecule microarray, 635 nm fluorescence, higher = more signal.
Sequence of Neurogenic locus notch homolog protein 3 (Homo sapiens) (Q9UM47 whole entry, looked up): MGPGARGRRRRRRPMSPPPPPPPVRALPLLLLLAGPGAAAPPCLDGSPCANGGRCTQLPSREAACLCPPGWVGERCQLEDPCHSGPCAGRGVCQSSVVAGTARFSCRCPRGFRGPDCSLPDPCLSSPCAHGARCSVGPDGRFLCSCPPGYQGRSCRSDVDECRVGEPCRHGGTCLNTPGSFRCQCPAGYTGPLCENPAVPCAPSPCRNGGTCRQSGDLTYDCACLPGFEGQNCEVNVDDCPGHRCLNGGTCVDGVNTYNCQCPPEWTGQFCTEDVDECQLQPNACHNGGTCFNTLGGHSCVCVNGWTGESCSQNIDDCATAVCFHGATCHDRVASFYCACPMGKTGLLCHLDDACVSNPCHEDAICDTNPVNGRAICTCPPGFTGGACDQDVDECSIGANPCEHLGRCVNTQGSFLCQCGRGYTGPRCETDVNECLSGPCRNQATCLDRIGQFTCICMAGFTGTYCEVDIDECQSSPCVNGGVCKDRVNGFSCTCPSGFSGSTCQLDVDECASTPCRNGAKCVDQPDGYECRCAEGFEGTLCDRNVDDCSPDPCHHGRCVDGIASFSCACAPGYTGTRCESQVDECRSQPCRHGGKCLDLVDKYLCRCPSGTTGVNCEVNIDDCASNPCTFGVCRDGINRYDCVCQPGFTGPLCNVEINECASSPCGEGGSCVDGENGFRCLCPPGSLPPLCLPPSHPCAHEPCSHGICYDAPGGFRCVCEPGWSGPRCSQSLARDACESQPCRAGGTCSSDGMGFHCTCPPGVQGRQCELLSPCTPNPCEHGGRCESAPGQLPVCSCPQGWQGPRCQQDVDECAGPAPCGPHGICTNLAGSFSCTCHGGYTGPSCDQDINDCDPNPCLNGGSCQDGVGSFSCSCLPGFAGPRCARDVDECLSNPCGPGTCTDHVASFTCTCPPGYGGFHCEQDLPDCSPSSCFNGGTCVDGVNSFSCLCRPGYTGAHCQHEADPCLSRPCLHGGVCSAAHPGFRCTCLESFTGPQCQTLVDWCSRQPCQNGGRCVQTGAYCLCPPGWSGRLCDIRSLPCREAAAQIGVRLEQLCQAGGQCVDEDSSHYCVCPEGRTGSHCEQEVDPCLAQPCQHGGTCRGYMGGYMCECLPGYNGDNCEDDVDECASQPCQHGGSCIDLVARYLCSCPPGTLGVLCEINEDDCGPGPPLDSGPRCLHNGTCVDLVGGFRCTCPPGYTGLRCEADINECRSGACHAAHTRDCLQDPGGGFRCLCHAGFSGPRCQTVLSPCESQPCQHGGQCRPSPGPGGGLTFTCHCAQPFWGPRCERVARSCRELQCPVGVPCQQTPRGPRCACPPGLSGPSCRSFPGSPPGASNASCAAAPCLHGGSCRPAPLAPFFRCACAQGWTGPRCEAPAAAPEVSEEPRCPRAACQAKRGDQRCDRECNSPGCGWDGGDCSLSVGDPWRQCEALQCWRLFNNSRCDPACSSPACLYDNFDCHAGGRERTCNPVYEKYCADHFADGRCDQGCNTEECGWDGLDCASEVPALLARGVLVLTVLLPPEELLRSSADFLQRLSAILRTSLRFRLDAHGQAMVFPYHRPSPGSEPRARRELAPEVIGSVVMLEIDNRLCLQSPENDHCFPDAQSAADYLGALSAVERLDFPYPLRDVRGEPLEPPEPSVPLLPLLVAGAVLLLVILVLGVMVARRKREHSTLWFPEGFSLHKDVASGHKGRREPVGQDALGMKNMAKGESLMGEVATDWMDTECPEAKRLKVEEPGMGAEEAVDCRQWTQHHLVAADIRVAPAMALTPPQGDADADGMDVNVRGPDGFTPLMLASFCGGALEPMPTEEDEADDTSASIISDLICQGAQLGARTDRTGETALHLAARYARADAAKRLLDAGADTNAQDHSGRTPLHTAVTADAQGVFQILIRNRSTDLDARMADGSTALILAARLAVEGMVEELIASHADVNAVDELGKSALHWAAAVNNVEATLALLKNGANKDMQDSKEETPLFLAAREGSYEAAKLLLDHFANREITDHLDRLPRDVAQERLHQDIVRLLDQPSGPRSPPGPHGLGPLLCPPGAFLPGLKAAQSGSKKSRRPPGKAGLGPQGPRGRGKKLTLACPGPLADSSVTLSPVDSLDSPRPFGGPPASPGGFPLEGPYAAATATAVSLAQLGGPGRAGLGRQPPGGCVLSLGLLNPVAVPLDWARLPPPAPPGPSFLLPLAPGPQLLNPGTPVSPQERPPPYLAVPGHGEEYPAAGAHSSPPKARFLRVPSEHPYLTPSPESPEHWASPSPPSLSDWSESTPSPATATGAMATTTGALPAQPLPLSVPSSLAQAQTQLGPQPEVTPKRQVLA
Assay [20] in a line: probe aEGFR binding to arrayed compounds – biochemical, biotinylated probe, 635/667 nm fluorescence, primary screen (AID 1097).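 Also: probe is a biotinylated anti-EGFR antibody binding compounds printed on slides; score combines fluorescence near 667 nm and signal to noise of each spot.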 The note with it: small-molecule microarray, higher = more signal.

The source made the active and inactive calls.

On to `C=CC[C@]1(C(=O)NCCCOC)N=C(c2ccc(OCCCO)cc2)O[C@H]1c1ccccc1N=[N+]=[N-]`, for which the composite z-score in assay [1] was 0.149; in assay [2], -0.0693; in assay [3] it was 0.119; in assay [4], 0.751; in assay [5], 1.39; in assay [6] it was 0.94. Besides, the composite z-score in [7] was 0.989; in [9] it was 1.18; in assay [10] it was -0.192; in [11] it was 1.55; in assay [15] it was 3.48; in assay [17] it was 0.0482. The composite z-score was 0.444 in [18], 0.935 in assay [19] and -0.265 in assay [20]. The z-score in assay [8] was 0.665 (inactive); in assay [12], -0.707 (inactive); in [13], -0.688 (inactive); in [14] it was 1.47 (inactive); in assay [16] it was 0.421 (inactive).

On to `O=C1c2ccccc2[C@](Cc2ccccc2I)(C(=O)NC2CC2)[C@H](c2ccc(CO)cc2)N1Cc1ccccc1`, for which the composite z-score was 0.16 in assay [1]; -0.211 in [2]; -0.0335 in assay [3]; 0.483 in [4]; 0.543 in assay [5]; 0.458 in assay [6]. The composite z-score was 0.774 in assay [7]; -0.364 in assay [9]; -0.0994 in [10]; 0.735 in assay [11]; 2.86 in [15]; -0.0741 in [17]. The composite z-score in assay [18] is 0.133; in assay [19], 0.566; in [20] it was -0.0681. Also, the z-score in [8] was -3.11 (inactive); in assay [12] it was -0.835 (inactive); in assay [13], -0.388 (inactive); in assay [14], -1.15 (inactive); in [16] it was 0.192 (inactive).

For the molecule `CC(C)C[C@@H]1NC(=O)[C@H]2C[C@@H](C(=O)NCCCCCCN)[C@@H](c3ccc(O)cc3)N2C1=O`, the composite z-score in assay [1] was 0.839; in [2], 0.252; in assay [3], -0.0212; in assay [4] it was -0.0652; in [5] it was -0.277; in assay [6], 0.612. The composite z-score in assay [7] worked out at 1.1; in [9], 0.472; in [10], 0.134; in assay [11], 1.17; in assay [15], 2.32; in assay [17], 0.679. Further, the composite z-score is 0.696 in assay [18], 0.529 in assay [19] and 0.125 in [20]. For the same molecule, the z-score was -0.811 (inactive) in [8]; -0.582 (inactive) in assay [12]; -0.464 (inactive) in [13]; -0.283 (inactive) in assay [14]; -0.11 (inactive) in assay [16].

Turning to `C=C(CCCC)C(=O)CC[C@H](OC(C)=O)c1cccc(OCCO)c1`, the composite z-score in [1] is 0.137; in [2], -0.475; in assay [3] it was -0.148; in assay [4], -0.177; in assay [5] it was -1.47; in assay [6], -0.331. Further, the composite z-score is -0.159 in [7]; -0.463 in assay [9]; -0.137 in assay [10]; 0.554 in [11]; -0.348 in assay [15]; -0.215 in [17]. In addition, the composite z-score in [18] is -0.848; in assay [19], -0.216; in assay [20] it was -0.363. Besides, the z-score in assay [8] is 0.818 (inactive); in assay [12], 0.292 (inactive); in assay [13] it was -1.84 (inactive); in assay [14], -0.303 (inactive); in [16], 0.787 (inactive).

Regarding `[N-]=[N+]=Nc1ccccc1[C@H]1OC(c2ccc(OCCCO)cc2)=N[C@@]1(Cc1ccccc1)C(=O)O`, the composite z-score in [1] came to 0.0481; in assay [2], 0.466; in assay [3], 0.0363; in [4], 0.641; in [5] it was 1.05; in assay [6], 1.69. The composite z-score in [7] is 1.3; in assay [9], 0.693; in assay [10] it was -0.374; in assay [11] it was 1.3; in assay [15], 3.3; in assay [17], -0.0152. Moreover, the values for the composite z-score in assay [18], in [19] and in assay [20] were 0.875, 1.11 and -0.0351, respectively. Further, the z-score is 1.02 (inactive) in assay [8]; 0.206 (inactive) in [12]; -0.329 (inactive) in assay [13]; -1.06 (inactive) in assay [14]; 0.355 (inactive) in [16].

Source of the values: PubChem BioAssay.
